Sampled rows, rich in hits. Any-hit rate of the full collection: about 8%.
SW480 rerep: DNA re-replication induction in SW480 cells. SW480 DNA re-replication, Hoechst DNA content imaging, 48 h. Potency, µM (highest dose often 46.1 µM), without a hit: at the top dose re-replication activation, most hits filed as activators. 340,000 tested, 1.8% active; note: % of control where 0% means no effect; nearly all actives have a fitted effect of over 55% in size
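Readout is total intensity of Hoechst-stained nuclei, excited at 405 nm and collected at 500-530 nm. Compound treatment lasted 48 hr at 37 C in 5% CO2 before staining.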
KB-V1 cytotox: KB-V1 MDR subline cytotoxicity. Potency, µM (top dose mostly 46.1 µM), usual class: cytotoxic. 400,000 tested, 3.4% active. KB-V1 MDR cells viability, CellTiter-Glo, 72 h; note: % is set by controls: 0 for no effect and ±100 for the full control effect; nearly all actives have a fitted effect of over 60% in size
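Cytotoxicity via CellTiter-Glo luminescence after 72 h compound exposure at 37 degrees C. Cells: drug-selected KB-V1 line, DMEM phenol-red free plus 10% FBS. Compounds tested at multiple concentrations; normalized data fitted to concentration-effect curves.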
HT1080-NT tox: kills 2HG-producing HT-1080-NT fibrosarcoma cells; HT-1080-NT fibrosarcoma viability, CellTiter-Glo ATP luminescence, 48 h; Potency, µM (top dose mostly 46.1 µM), inactives show top-dose activity, negative = less viability, usual class: cytotoxic; 360,000 tested, 1.6% active;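 note: NT is the 2HG producing partner of a matched IDH1 knockdown line; 0% = DMSO-treated cells and -100% = media-only wells without cells; nearly all actives have a fitted effect of over 55% in size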
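Viability by CellTiter-Glo luminescence after 48 h compound exposure at 37C of HT-1080-NT cells (750/well, RPMI, 5% FBS). % activity scaled between DMSO wells and medium-only wells, then curve-fitted and categorized by curve class.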
KB-3-1 cytotox: kills parental KB-3-1 adenocarcinoma cells; KB-3-1 viability, CellTiter-Glo ATP luminescence, 72 h; Potency, µM (titrated, usually from 46.1 µM), actives largely listed as cytotoxic; 400,000 tested, 1.4% active; AID 1347075; note: % is set by controls: 0 for no effect and ±100 for the full control effect; nearly all actives have a fitted effect of over 60% in size
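Cytotoxicity measured as CellTiter-Glo luminescence after 72 h at 37 C. Compound titrations were pinned onto drug-naive KB-3-1 parental adenocarcinoma cells grown in DMEM with 10% FBS, and normalized data fitted to concentration-response curves.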
HT1080 IDH1KD tx: toxicity to HT-1080 IDH1 knockdown cells (counter line); HT-1080 IDH1 knockdown viability, ATP luminescence, 48 h; Potency, µM (highest dose often 46.1 µM), inactives show at the highest dose activity, negative = toxicity, actives largely listed as cytotoxic; 360,000 tested, 2% active; AID 686971;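 note: 0% = DMSO wells and -100% = cell-free medium wells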
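Using the IDH1-knockdown HT-1080 line run in the same batch and compound series as the NT line, viability after 48 h at 37 °C was determined by CellTiter-Glo luminescence and expressed as % activity.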
MCF10A rereplic: induces DNA re-replication in MCF 10a normal breast cells | MCF 10A DNA re-replication, Hoechst nuclear intensity, 48 h | Potency, µM (doses to about 46.1 µM), for the others: at the top dose activity, positive = re-replication, hits mostly activators | 350,000 tested, 2.9% active | AID 624296; note: % of control where 0% means no effect; nearly all actives have a fitted effect of over 50% in size
Starred values were filed as active, the others as inactive; i = inactive; ? = inconclusive; · = no result shown; ! = a repeat was not active; [ ] = remark or other dose. Calls come from the whole dose curve; as a rule, active = well fitted curve in the direction sought with a large enough effect; inconclusive = small, poorly fitted or top-dose-only effect, or another doubt; inactive = no such curve, though single readings can be large; an effect the other way counts as inactive or inconclusive. Potency is the fitted concentration of half-maximal effect.

SMILES	SW480 rerep	KB-V1 cytotox	HT1080-NT tox	KB-3-1 cytotox	HT1080 IDH1KD tx	MCF10A rereplic
COc1cc(C2CC(=O)Nc3ccc4ccccc4c32)ccc1OC(=O)C(C)C (centres undefined)	·	i	·	i	·	·
CCC(C)NCC(=O)Nc1cc(S(=O)(=O)N(CC)c2ccccc2)ccc1Cl (centres undefined)	13%	i	-20%	?	-12%	26%
Cc1ccc(CNC(=O)c2ccc(Cn3c(SCc4ccc(F)cc4)nc4cccnc43)cc2)o1	·	i	·	i	·	·
c1ccc2c(NCC3CCCO3)nc(N3CCOCC3)nc2c1 (centres undefined)	-2%	i	8%	i	15%	-3%
Cc1cccc(OCCSc2nc3ccccc3n2CC(=O)N2CCOCC2)c1C	·	i	·	i	·	·
Cc1ccc2c(c1)c1c3n2CC(=C2C(=O)OC(C)(C)OC2=O)NC3CCC1 (centres undefined)	1%	21µM*	?	i	-26%	5%
CCOc1ccc(CN(C(=O)c2oc3ccccc3c2C)C2CCS(=O)(=O)C2)cc1 (centres undefined)	?	9.2µM*	-7%	i	?	?
C=CC[C@@H](CC(=O)N(CCO)Cc1ccccc1)C(=O)N[C@@H](COC(=O)[C@@H](CC=C)Cc1ccc(F)cc1)Cc1c[nH]c2ccccc12	1%	?	?	?	?	?
CCOc1cc(C(=O)Nc2cnccn2)cc(OCC)c1OCC	?	?	?	i	10µM*	?
CC(=O)N1CCN(S(=O)(=O)c2cccc(C(=O)OCc3cccc(F)c3)c2)CC1	-9%	18µM*	-6%	i	0%	-5%
NC(=O)c1cccc2ccccc12	3%	i	1%	i	2%	8%
O=C(COc1ccccc1C(=O)Nc1ccccc1)Nc1cccc(Cl)c1	·	·	-27%	·	-17%	·
Cc1ccc(C(=O)Nc2ccc3c(c2)CCC3)cc1S(=O)(=O)N1CCOCC1	0%	i	-9%	i	-1%	2%
CC(=O)Nc1ccccc1OCc1cc(=O)n2c3c(sc2n1)CCCC3	·	?	·	i	·	·
CCN1/C(=C/c2ccc3cc(C)ccc3[n+]2C)Sc2ccc3sccc3c21	?	i	16µM*	i	?	?
COc1ccc(Cl)cc1NC(=O)CC(=O)Nc1cc(Cl)ccc1OC	25%	i	-20%	i	?	23%
COC(=O)c1c(NC(NC(=O)CC(C)C)C(Cl)(Cl)Cl)sc2c1CCC2 (centres undefined)	?	18µM*	1%	i	-14%	0%
Cc1ccc(Sc2c(O)c3ccccc3n(C)c2=O)cc1	-270%	i	11%	i	14%	-1%
O=S(=O)(Nc1nc2ccccc2nc1Nc1ccc2c(c1)OCO2)c1ccccc1	2%	5.2µM*	2%	i	0%	9%
COc1ccc(-c2nc(NC(=O)c3ccccc3)sc2-c2ccc([N+](=O)[O-])cc2)cc1	12%	?	6%	i	1%	13µM*
N=c1c2c(-c3ccccc3)c(-c3ccccc3)n(Cc3ccccc3)c2ncn1CCO	?	18µM*	-22%	i	?	?
COc1ccc(CCNC(=O)c2c(C)nn(-c3ccc(F)cc3)c2-n2cccc2)c(OC)c1OC	·	12µM*	·	?	·	·
COc1ccc(CNCCCSc2nnnn2C)c(OC)c1	·	i	·	i	·	·
CN1CCN(C(=O)Cn2c(-c3cccs3)cc3ccccc32)CC1	·	i	·	i	·	·
Cc1c(Cl)c([N+](=O)[O-])nn1Cc1ccc(C(=O)Nc2ccc(Cl)cn2)o1	1%	3.7µM*	0%	i	-14%	?
CCN(CC)S(=O)(=O)c1cccc(C(=O)Nc2cccnc2)c1	-4%	21µM*	5%	i	6%	-3%
COc1ccc(CC(=O)N(Cc2nc(-c3ccc(C)cc3)no2)C(C)C)cc1	·	i	·	i	·	·
